# Experimental data: PubChem BioAssay (NCI)
# Compounds without any hit were thinned out: in the full panel of roughly 83,000, 20% have a hit.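 Method: cells in 96-well plates; compound added at one concentration; 48 h incubation; percent growth measured; values under 10 scored active.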 Values without a mark were called inactive. Activity calls are given as the source filed them.
# System: T-47D breast
# Experiment: NCI-60 one-dose screen, 48 h (100 = growth as untreated, 0 = no growth, -100 = all killed)
# Settings: 10 µM unless noted
# Procedure: Growth inhibition of the T-47D human tumor cell line is measured as a screen for anti-cancer activity. Cells are grown in 96 well plates and exposed to the test compound for 48 hours. Compounds are tested at a single concentration, which is 10^-5 M for most compounds. The reported endpoint is percent growth (GI% or GIPRCNT), where numbers from 0 - 100% represent growth inhibition, and numbers from -100% - 0 represent cell death. For example, a value of 40 represents 60% growth inhibition. A value of 0 means no net growth occurred over the course of the experiment. A value of -40 indicates 40% of cells at the beginning of the experiment died by the end of the experiment. A value of -100 means all cells are dead at the end of the experiment.
# NCI-60 Human Tumor Cell Lines Screen was performed using the standard one-dose NCI protocol, which is described in more detail at https://dtp.cancer.gov/discovery_development/nci-60/default.htm.
# Compounds with GIPRCNT values below 10 were considered active. Activity score was based on GIPRCNT using the following formula: […]
# Score is 0 for GIPRCNT values of 100 or above, 50 for GIPRCNT values of 0, and 100 for GIPRCNT values of -100.
row,SMILES,growth
1,CCCC(C)(C)c1ccc2c(c1)OC(C)(C)[C@@H]1CC=C(C)C[C@@H]21,97.2%
2,Nc1ccc(N)c2c1Oc1ccccc1O2,98.1%
3,C[C@]12CC[C@H]3[C@@H](C[C@@H]4N=C(c5ccc(O)cc5)S[C@@]45C[C@H](O)CC[C@]35C)[C@@H]1CC[C@@H]2O,67.7%
4,CCOc1c(Cl)cc(CNC(C)C(O)c2ccccc2)cc1OC (stereo not given),86%
5,COc1cc[c]([Hg][Cl])cc1,-3.04% (active)
6,CC1CC=CCC12C(=O)NC(=S)NC2=O (stereo not given),98.2%
7,OC1(c2ccc(Cl)cc2Cl)c2ccccc2C2=NCCN21 (stereo not given),93.3%
8,COc1cc(CNCCc2ccc(Cl)cc2)cc(OC)c1O,61.7%
9,CC(C)(C)N(Cc1ccccc1)N=O,97.3%
10,CCCCNCCc1ccccn1,97.2%
11,CC(=O)N1N=C(c2ccccc2)CC1c1sc(N(CCCl)CCCl)nc1Cl (stereo not given),82.3%
12,CN1CCN(C(=O)COc2ccc(/C=C3\CC4C5CC=C6CC(Cl)CCC6(C)C5CCC4(C)C3=O)cc2)CC1 (stereo not given),71.2%
13,Nc1cccc2c1Oc1ccccc1O2,115%
14,C[C@]12CC[C@@H]3C4=C(CC[C@H]3[C@@H]1CC[C@@H]2O)CC(=O)CC4,95.4%
15,CCOP(=O)(OCC)Oc1ccc(Sc2ccc(OP(=O)(OCC)OCC)cc2)cc1,97.9%
16,CCOC(=O)c1cnc(SCc2ccc(Cl)c(Cl)c2)nc1N1CC1,58.6%
17,CC(CC(C#N)(c1ccccc1)c1ccccc1)N1CCOCC1 (stereo not given),90%
18,S=P(Nc1ccccc1)(Nc1ccccc1)c1ccccc1,87.5%
19,c1ccc(CCN2CCCCC2Cc2ccccc2)cc1 (stereo not given),86.2%
20,COc1cc(NCCCCCN=C(N)N)c2ncccc2c1,11.8%

row,SMILES,growth
1,COc1ccc(C2=NN(c3ccccc3)C(c3sc(N(CCCl)CCCl)nc3Cl)C2)cc1 (stereo not given),69.5%
2,O=S(=O)(Cl)c1ccccc1 (tested in a mixture with another compound),97.7%
3,CCC[CH2][Sn]1([CH2]CCC)[O]C(=O)c2cccc([N+](=O)[O-])c2C(=O)[O]1,-76.3% (active)
4,CCCCn1cc(C(=O)/C(C#N)=C/c2cc3ccccc3nc2Cl)c2cc(OC)ccc21,80.4%
5,CO[C@@H](c1ccccc1Cl)[C@H](C)OC(N)=O,101%
6,COC(=O)C[Se]C(=O)c1ccccc1OC(C)=O,84.5%
7,Fc1ccc(C2=NN(c3ccccc3)C(c3sc(N(CCCl)CCCl)nc3Cl)C2)cc1 (stereo not given),61.5%
8,CC[C@H](C)[C@H](NC(=O)Nc1ccccc1)C(=O)N(C)[C@H](C[C@@H](OC(C)=O)c1nc(C(=O)N[C@@H](Cc2ccccc2)C[C@H](C)C(=O)OC)cs1)C(C)C,61.6%
9,COC1=CC(=O)OC(CCc2ccc3c(c2)OCO3)C1 (stereo not given),94.7%
10,CCOC(=O)/C=C(\C)Nc1ccc(N/C(C)=C/C(=O)OCC)c2c1Oc1ccccc1O2,103%
11,COc1ccc(-c2ccc(OC)c(OC)c2OC)cc1,27%
12,OC1(c2ccccc2F)c2ccccc2C2=NCCN21 (stereo not given),104%
13,CSc1ccccc1NP1(=O)OCC(C)([N+](=O)[O-])CO1 (stereo not given),96%
14,COC(=O)C(=[N+]=[N-])C(=O)OC,109%
15,CC1(C)N=C(N)N=C(N)N1c1ccc(OCCCCOc2ccc(S(=O)(=O)F)cc2)c(Cl)c1,25.9%
16,Nc1nc(N)c(-c2ccc(Cl)c(Cl)c2)c(/C=C/c2ccc(S(=O)(=O)F)cc2)n1,96.1%
17,CC1(C)CC(=O)CC(C)(C)N1N=O,97.3%
18,CCC[CH2][Sn]([CH2]CCC)([CH2]CCC)[O]C(=O)CC,-74.4% (active)
19,CC(/C=N/N=C(N)N)=N/N=C(N)N,60.1%
20,O=C1NC(=S)NC(=O)C1=Cc1ccccc1,93.4%
